# The campaign covered roughly 360,000 compounds. About 1,500 (0.42%) were called active. This is one part of a sample in which actives are shown more often than they occur. A number with no mark means an inactive call. No stated cut-off is given here; in the data, active means inhibition above about 13% (passing the limit was not always enough); inactive means the rest.
# Biological target: Lon protease (Escherichia coli (strain K12)) (UniProt P0A9M0)
# Test: inhibitors of E. coli Lon protease, primary screen, biochemical, fluorescence polarization (AID 602123);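 further: 0% = enzyme with probe and DMSO and 100% = no enzyme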
# Details: purified E. coli Lon protease, at 7.94 µM, hits give high values
# Chain of Lon protease (Escherichia coli (strain K12)) (P0A9M0 whole entry, looked up): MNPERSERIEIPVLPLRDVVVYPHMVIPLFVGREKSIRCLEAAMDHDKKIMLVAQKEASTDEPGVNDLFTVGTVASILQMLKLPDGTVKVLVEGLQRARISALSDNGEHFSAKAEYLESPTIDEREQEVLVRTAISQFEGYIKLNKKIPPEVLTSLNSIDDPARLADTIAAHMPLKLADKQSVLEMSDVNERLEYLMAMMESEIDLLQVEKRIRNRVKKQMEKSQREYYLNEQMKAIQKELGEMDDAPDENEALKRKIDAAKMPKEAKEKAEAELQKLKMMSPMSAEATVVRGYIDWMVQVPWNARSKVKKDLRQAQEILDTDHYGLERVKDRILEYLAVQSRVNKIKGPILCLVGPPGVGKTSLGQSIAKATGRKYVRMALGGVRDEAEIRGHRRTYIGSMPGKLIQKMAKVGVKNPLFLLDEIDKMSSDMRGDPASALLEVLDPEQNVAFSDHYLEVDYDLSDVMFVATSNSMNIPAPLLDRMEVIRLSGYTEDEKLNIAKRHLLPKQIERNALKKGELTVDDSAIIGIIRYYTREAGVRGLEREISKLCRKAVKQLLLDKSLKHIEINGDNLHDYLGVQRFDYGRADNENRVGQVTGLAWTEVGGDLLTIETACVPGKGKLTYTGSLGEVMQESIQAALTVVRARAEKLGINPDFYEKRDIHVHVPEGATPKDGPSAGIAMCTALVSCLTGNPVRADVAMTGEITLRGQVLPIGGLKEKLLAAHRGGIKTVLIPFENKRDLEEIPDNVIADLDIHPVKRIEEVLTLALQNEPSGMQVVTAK
row,Structure (SMILES),inhibition
1,CCS(=O)(=O)n1nc(-c2ccccc2)nc1SCc1ccccc1,0.39%
2,Cc1ccc(Sc2ccncc2S(N)(=O)=O)cc1,-17.1%
3,O=C(CSc1n[nH]c(-c2cccs2)n1)N1CCCCC1,0.33%
4,COc1ccc(N2CCN(C3CCCCC3NS(=O)(=O)c3ccccc3)CC2)cc1 (configuration not stated),17.2% (active)
5,O=[N+]([O-])c1cccc(C=NN=Cc2ccccc2O)c1,0.97%
6,COc1ccc(C(=O)NCC(c2ccco2)N2CCc3ccccc32)cc1OC (configuration not stated),4.85%
7,O=C(c1cccc(Br)c1)N1CCN(C2=NS(=O)(=O)c3ccccc32)CC1,-1.34%
8,O=C1C(Sc2cccc(F)c2)=C[C@@]2(O)CC[C@@H](O)[C@]1(Sc1cccc(F)c1)[C@H]2O,-1.25%
9,O=C(Cc1ccc(S(=O)(=O)N2CCCC2)s1)NC1CCCCCC1,-1.79%
10,COc1ccccc1-c1cc2nc(NCc3cccc(Cl)c3)ccn2n1,19.1% (active)
11,COc1ccc(CCNC(=O)Cn2c(=O)n(CC3CCCO3)c(=O)c3ccccc32)cc1OC (configuration not stated),-3.69%
12,CCCn1nc(C(=O)OCc2nc(N)nc(Nc3ccccc3C)n2)c2ccccc2c1=O,-13.7%
13,COc1ccc(NC(=S)NCc2cccs2)c(OC)c1,-8.04%
14,CCCC(O)(CCC)C(=O)NN(C(=O)CCl)c1cccc(C)c1,12.8% (active)
15,CCCN1C2CCCC1CC(NC(=O)c1cccc(OC)c1)C2 (configuration not stated),-6.23%
16,Cn1cc(CCC(=O)N2CCCC(C(=O)c3ccc(C(C)(C)C)cc3)C2)cn1 (configuration not stated),-1.82%
17,COc1ccc(-c2nc(CS(=O)CC(=O)NCc3cccnc3)c(C)o2)cc1OC (configuration not stated),-14.5%
18,Cc1sc(NC(=S)NC(=O)c2cccs2)nc1-c1ccc(CC(C)C)cc1,-2.21%
19,CCN(CC)CCCNC(=O)c1cn(C)c2ccc(S(=O)(=O)N(C)C3CCCCC3)cc2c1=O,21.3% (active)
20,Cc1ccc(-c2nc(CS(=O)CC(=O)NC3CCCC3)c(C)o2)cc1 (configuration not stated),-12.5%
21,C/C(=N\NC(=O)NC1CCCCC1)c1ccc(OC(F)F)cc1OC(F)F,-5.36%
22,COCCNC(=O)CN(Cc1ccco1)C(=O)CCC(=O)Nc1nccs1,-1.88%
23,CCn1c(=S)[nH]c2cc(S(=O)(=O)N3CCOCC3)ccc21,3.25%
24,Cc1ccn2cc(-c3nonc3C)cc2c1,25.1% (active)
25,CCCc1cc(=O)[nH]c(SCC(=O)N2CCN(S(=O)(=O)c3ccc(C)cc3C)CC2)n1,22.9% (active)
26,Clc1ccc2c(c1)C1=C(C(c3ccncc3)O2)C(c2ccc(Br)cc2)n2ncnc2N1 (configuration not stated),0.69%
27,O=C1CCC(=O)N1c1ccc(NCCc2ccccc2F)c([N+](=O)[O-])c1,0.67%
